Screening results: PubChem, Johns Hopkins Ion Channel Center
Hits are enriched below; roughly 1.6% of the tested compounds scored in any of these assays.
KCNQ2 enhance = enhances the rat KCNQ2 potassium channel; O88943; CHO-K1 KCNQ2, FluxOR thallium flux fluorescence; active compounds read high; B-score at 10 µM; hit rate 0.54% among 310,000;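 active means fluorescence ratio B-score at least 3 SD of library B-scores, with initial fluorescence B-score within 3 of them, cut at about 5.3 in these data; same plate scores as AID 2156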;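 further: B-score of peak minus minimum over baseline fluorescence ratio after K+ and Tl+ stimulus; positive B-score means potentiation of KCNQ2 with more thallium influx and brighter signal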
KCNQ2 inh = KCNQ2 (rat) channel inhibition | O88943 | CHO-K1 KCNQ2, FluxOR thallium flux, 20 min; active compounds read low | B-score at 10 µM | hit rate 1.1% among 310,000 | AID 2156;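 active means fluorescence ratio B-score at most minus 3 library SDs, with starting brightness B-score within 2 library SDs, cut at about -5.5 in these data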
KCNQ2 block conf = rat KCNQ2 channel inhibition, confirmatory screen; shares compounds with KCNQ2 inh; KCNQ2-expressing cells, thallium flux; active compounds read low; activity change, negative = inhibition, % at 10 µM; hit rate 57% among 1,000
KCNQ1 spec = human KCNQ1 activity in KCNQ2 inhibitor specificity screen | hit rate 15% among 1,000 | shares compounds with KCNQ2 inh | activity change, negative = inhibition, % at 10 µM | KCNQ1-expressing cells, FluxOR thallium flux fluorescence; active compounds read low;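 active means activity change at least 3 SD of negative controls below their mean in both duplicate wells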;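 further: CHO cells stably transfected with KCNQ1 and depolarized by potassium stimulus; peak minus minimum fluorescence over baseline after thallium addition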
Target sequence (P51787 whole entry, looked up): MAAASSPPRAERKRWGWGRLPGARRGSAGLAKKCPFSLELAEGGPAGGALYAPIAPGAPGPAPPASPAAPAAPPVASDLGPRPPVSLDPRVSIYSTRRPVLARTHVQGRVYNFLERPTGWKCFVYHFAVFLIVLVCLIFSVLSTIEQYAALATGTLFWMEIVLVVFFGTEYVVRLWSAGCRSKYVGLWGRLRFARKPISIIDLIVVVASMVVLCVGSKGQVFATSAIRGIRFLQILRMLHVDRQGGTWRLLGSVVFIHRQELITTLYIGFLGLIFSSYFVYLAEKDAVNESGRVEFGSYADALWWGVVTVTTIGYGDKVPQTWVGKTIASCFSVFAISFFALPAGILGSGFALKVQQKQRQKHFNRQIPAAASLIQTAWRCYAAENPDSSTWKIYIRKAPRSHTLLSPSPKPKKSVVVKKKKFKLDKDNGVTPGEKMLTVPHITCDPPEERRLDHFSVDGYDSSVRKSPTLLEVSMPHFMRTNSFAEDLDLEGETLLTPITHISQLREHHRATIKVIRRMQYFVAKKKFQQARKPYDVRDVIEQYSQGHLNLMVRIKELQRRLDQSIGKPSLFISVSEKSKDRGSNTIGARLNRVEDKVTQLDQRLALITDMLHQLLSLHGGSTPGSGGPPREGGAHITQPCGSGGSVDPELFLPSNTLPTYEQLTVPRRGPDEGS
CHO parental ctr = counter-screen for KCNQ2 inhibitors: effect in parental CHO cells | shares compounds with KCNQ2 inh | thallium flux counter-screen; active compounds read low | activity change, % at 10 µM | hit rate 14% among 1,000
KCNQ2 inh confirm = blocks rat KCNQ2 current in automated patch clamp. shares compounds with KCNQ2 inh. KCNQ2-expressing cells. calls only at 10 µM. hit rate 49% among 550. AID 588531
Hits are given with their value; – = inactive; · = not tested or not shown; + = active, no number. Unless noted, how the calls were made is not given here.

SMILES | KCNQ2 enhance | KCNQ2 inh | KCNQ2 block conf | KCNQ1 spec | CHO parental ctr | others
Cc1cc(=S)nc(-c2ccccn2)[nH]1 | – | – | · | · | ·
Cc1cc2ccccn2c1C(=O)c1ccc(NN)c([N+](=O)[O-])c1 | – | – | · | · | ·
CC(c1ccccn1)N(CCN(C)C)C(=S)Nc1cccc(F)c1 (configuration not stated) | – | – | · | · | ·
Fc1ccc(Cn2nnnc2C(c2cccs2)N2CCN(C3CCCCC3)CC2)cc1 (configuration not stated) | · | – | · | · | ·
C=C1SC(Nc2c(C)cccc2C)=NC12CCCCC2 | · | – | · | · | ·
Cc1ccc(C)c(N2CCN(C(=O)C(Cc3ccccc3)n3cccc3)CC2)c1 (configuration not stated) | – | -7 | -24% | – | – | KCNQ2 inh confirm=–
O=C(COc1ccccc1)NNC(=O)COc1ccc([N+](=O)[O-])cc1 | – | – | · | · | ·
CCCC[C@@H]1C[C@H]1[C@@H](NC(=O)c1cccs1)c1ccc(C(F)(F)F)cc1 | – | -8.7 | -18% | – | – | KCNQ2 inh confirm=–
CCCCOC(=O)/C(=C/C=C/c1ccccc1)NC(=O)c1ccccc1 | – | -6.9 | -25% | – | – | KCNQ2 inh confirm=–
O=C(O)CN1C(=O)c2ccc(Oc3ccc4c(c3)C(=O)N(CC(=O)O)C4=O)cc2C1=O | · | – | · | · | ·
Cc1ccc(C)c(N2CCN(CCCNC(=O)Cn3cccc3C(=O)c3ccccc3)CC2)c1 | · | – | · | · | ·
O=C(CCc1ccccc1)NC(NC(=S)Nc1ccc(Cl)cc1)C(Cl)(Cl)Cl (configuration not stated) | · | – | · | · | ·
Cc1ccc(F)cc1NC(=O)c1c(-c2ccccc2)noc1C | – | -8.1 | – | – | –
CCOc1ccc2nc(SCC(=O)Nc3ccc(S(=O)(=O)N4CCCC4)cc3)c(C)cc2c1 | – | -8.5 | – | – | –
O=C(COc1ccccc1Cl)NCC(c1cccs1)N1CCOCC1 (configuration not stated) | · | – | · | · | ·
O=S(=O)(Nc1cccc(-c2nc3cccnc3s2)c1)c1ccc2c(c1)CCCC2 | · | – | · | · | ·
Cc1cccc(-c2cc(C(=O)Nc3cccnc3)c3ccccc3n2)c1 | – | -8.01 | -47.0% | -48.5% | -46.5% | KCNQ2 inh confirm=+
COc1ccc(Br)cc1-c1noc(-c2ccccc2)n1 | · | – | · | · | ·
COc1ccccc1N1CCN(C(=O)c2oc3cc(C)cc(C)c3c2C)CC1 | – | -8.25 | – | – | –
COC(=O)c1c(NC(=O)CN2CCCc3ccccc32)sc(C)c1C | – | -7.7 | -38% | -33% | -33% | KCNQ2 inh confirm=–
COc1ccc(C(c2nnnn2Cc2ccccc2)N2CCN(c3nc4ccccc4s3)CC2)cc1 (configuration not stated) | · | – | · | · | ·
Cc1ccc(C(=O)Nc2cccc(C(F)(F)F)c2)cc1NC(=O)c1csc(-c2ccncc2)n1 | · | – | · | · | ·
Cc1onc(-c2ccccc2)c1C(=O)Nc1ccncc1 | – | – | · | · | ·
Cc1[nH]c2ccccc2c1CN1CCN(c2ccccn2)CC1 | · | – | · | · | ·
Cc1cc(C(F)F)n2nc(C(=O)Nc3ccc(S(=O)(=O)N4CCCC4)cc3)nc2n1 | – | – | · | · | ·
SMILES | KCNQ2 enhance | KCNQ2 inh | KCNQ2 block conf | KCNQ1 spec | CHO parental ctr | others
COc1ccc(CNC(=S)Nc2ccccc2-c2ccccc2)cc1 | – | -7.6 | -32% | – | – | KCNQ2 inh confirm=+
c1ccc(-c2nc3ccccc3o2)nc1 | – | – | · | · | ·
CN(C)CCCC1Sc2ccccc2Sc2ccccc21 (configuration not stated) | – | – | · | · | ·
Cc1cc[n+](CC(=O)c2ccccc2)c2ccccc12 | · | – | · | · | ·
O=C(Nc1ccccc1N1CCCCC1)c1cc(S(=O)(=O)N2CCOCC2)ccc1Cl | – | -9 | -28.5% | – | – | KCNQ2 inh confirm=+
CCN(CC)C(=O)CSc1nc2ccccc2c(=O)n1CC1CCCCC1 | – | -6.62 | -45.0% | -38.0% | -29.5% | KCNQ2 inh confirm=+
Oc1ccccc1N=Nc1nc(-c2ccccc2)c(-c2ccccc2)[nH]1 | – | -6.6 | – | – | –
Cc1ccccc1CC1(CO)CCCN(C(=O)c2cc(Cl)ccc2F)C1 (configuration not stated) | – | – | · | · | ·
COc1ccccc1NC(=O)C(C)OC(=O)C1CC(=O)N(c2ccc3c(c2)OCCO3)C1 (configuration not stated) | · | – | · | · | ·
COc1ccc(CCNC(=O)Cc2ccc3c(c2)OCO3)cc1OC | · | – | · | · | ·
Cc1cc(C)c2c(=O)[nH]c(SCC(=O)N3CCCCC3)nc2n1 | · | – | · | · | ·
Nc1nc(N2CCN(c3ccccn3)CC2)nc2ccccc12 | – | – | · | · | ·
S=C(NCc1cccs1)Nc1ccccc1 | – | – | · | · | ·
COc1ccc(C(C)=O)cc1CSc1nnc(Nc2ccccc2C)s1 | · | – | · | · | ·
O=C(Cc1coc2ccc3ccccc3c12)NCc1ccccc1 | – | – | · | · | ·
CSCCC(NS(=O)(=O)c1ccc(C)cc1)C(=O)N1CCN(C(c2ccccc2)c2ccccc2)CC1 (configuration not stated) | · | – | · | · | ·
O=c1[nH]cnc2scc(-c3ccccc3)c12 | · | – | · | · | ·
Cc1cc(C)c2c(=O)n(CC(=O)NCCCN3CCOCC3)sc2n1 | – | – | · | · | ·
CCN(CC1COc2ccccc2O1)C(=O)c1ccc(Cl)c(S(=O)(=O)N2CC(C)OC(C)C2)c1 (configuration not stated) | · | – | · | · | ·
CS(=O)(=O)N1CCN(c2ccccc2NC(=S)NC(=O)c2ccccc2[N+](=O)[O-])CC1 | – | – | · | · | ·
CC(=O)N/N=c1\sc2ccccc2n1C | – | – | · | · | ·
Cc1cc(N2CCCCC2)nc(SCC(=O)c2ccccc2)n1 | · | – | · | · | ·
O=C(Nc1cccc(Cl)c1)Nc1ccc2nccnc2c1 | – | – | · | · | ·
COc1cc2c(C(=O)N3CCN(c4ccccc4C)CC3)c(C)oc2cc1Br | – | -11 | -22% | – | – | KCNQ2 inh confirm=–
Cc1cc(C(=O)CSc2ccc(Cl)cc2)cc(C)c1OC(=S)N(C)C | – | -8.7 | – | – | –
SMILES | KCNQ2 enhance | KCNQ2 inh | KCNQ2 block conf | KCNQ1 spec | CHO parental ctr | others
Oc1cccc(/C=N/Nc2cc(N3CCCC3)nc(N3CCCC3)n2)c1 | – | – | · | · | ·
COc1ccc(/C=C/c2c(-c3ccc(OC)cc3)oc3cccnc23)cc1 | · | – | · | · | ·
CC1CCCN(C(=O)c2nn(C)c3c2CSc2ccccc2-3)C1 (configuration not stated) | · | – | · | · | ·
Cc1ccc(OCCNC(=O)c2ccc3ccccc3n2)cc1 | · | – | · | · | ·
O=C(COC(=O)c1cccs1)NCCN1C(=O)CSC1=O | – | – | · | · | ·
O=C(Cn1cnc2ccccc2c1=O)OCC(=O)c1ccc2c(c1)OCCO2 | · | – | · | · | ·
O=C(Nc1ccccc1N1CCOCC1)c1cc(-c2ccncc2)nc2ccccc12 | – | -7.2 | -50% | -45% | -38% | KCNQ2 inh confirm=+
NS(=O)(=O)c1cccc(NC(=O)CNC(=O)CC23CC4CC(CC(C4)C2)C3)c1 | – | – | · | · | ·
Cc1cc(Oc2cnn(C(C)(C)C)c(=O)c2Cl)cc(C(C)C)c1 | – | -11 | -34% | -30% | -32% | KCNQ2 inh confirm=–
Cc1ccccc1CC1(CO)CCCN(C(=O)CCC(=O)c2ccccc2)C1 (configuration not stated) | – | -8.6 | -30% | – | – | KCNQ2 inh confirm=+
